# Laboratory results: PubChem BioAssay (Tox21)
# Records with an inconclusive call do not appear. Where a call stands in place of a potency, no number is given. Activity calls are given as the source filed them. The call rests on the fitted dose curve; in most records, active means well fitted curve in the direction sought with a large enough effect in the repeat runs; inconclusive means weak or mixed curves; inactive means no such curve, though single readings can be large; an effect the other way counts as inactive or inconclusive.
# Test system: not listed separately
# Assay: Caspase-3/7 induction in HepG2 cells by small molecules, qHTS cell viability counter screen (AID 1346981); further: nearly all actives have a fitted effect of over 30% in size
# Settings: CellTiter-Fluor fluorescence, 17 h; series mostly up to 92.4 µM
# Outline: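 Multiplexed with the caspase-3/7 assay: HepG2 cells, 16 hr compound treatment, CellTiter-Fluor viability detection by fluorescence.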
SMILES,Potency,"activity change, negative = cytotoxicity"
COc1ccc(S(=O)(=O)N2c3ccc(Cl)cc3[C@@](O)(c3ccccc3Cl)[C@H]2C(=O)N2CCC[C@@H]2C(N)=O)cc1OC,inactive,–
CCCCCCCC/C=C\CCCCCCCC(=O)OCCCC,–,2.37% [at 19 µM] (inactive)
COc1ccc(OC)c(Cl)c1,inactive,–
N[C@@H](CCC(=O)N[C@@H](CS)C(=O)NCC(=O)O)C(=O)O,–,-0.0408% [at 19 µM] (inactive)
CCOC(=O)c1ccc(OC(=O)CCCCCN=C(N)N)cc1,inactive,–
CC(C)CC(C)CC(C)CC(C)COC(=O)c1ccccc1C(=O)OCC(C)CC(C)CC(C)CC(C)C (centres undefined),inactive,–
CC(=C(CCOC(=O)C(C)C)SSC(CCOC(=O)C(C)C)=C(C)N(C=O)Cc1cnc(C)nc1N)N(C=O)Cc1cnc(C)nc1N,inactive,–
COC(=O)C1CC(=O)C(C(=O)OC)CC1=O (centres undefined),–,9.03% [at 8.39 µM] (inactive)
Nc1cccc(O)c1,inactive,–
CC(C)CCCC(C)(C)O,inactive,–
O=C(NCC(O)CO)c1c(I)c(C(=O)NCC(O)CO)c(I)c(N(CCO)C(=O)CO)c1I (centres undefined),inactive,–
CCC(C)NC(N)=O (centres undefined),inactive,–
C[C@H](CCC(=O)O)[C@H]1CC[C@H]2[C@@H]3C(=O)C[C@@H]4CC(=O)CC[C@]4(C)[C@H]3CC(=O)[C@]12C,inactive,–
CC(C)OC(=O)CCCCC(=O)OC(C)C,inactive,–
CCCOC(=O)C(C)O (centres undefined),inactive,–
O=S(=O)(O)CCN1CCN(CCO)CC1,inactive,–
CCCCOC(=O)c1ccccc1,inactive,–
O=C(OCc1ccccc1)C(=O)OCc1ccccc1,inactive,–
COC(=O)CCc1ccc(OCC(O)CNC(C)C)cc1 (centres undefined),inactive,–

SMILES,Potency,"activity change, negative = cytotoxicity"
CCOCCOCCOCC,inactive,–
CO[C@@H]1[C@@H](OC(N)=O)[C@@H](O)[C@H](Oc2ccc3c(O)c(NC(=O)c4ccc(O)c(CC=C(C)C)c4)c(=O)oc3c2C)OC1(C)C,inactive,–
C=Cc1ccccn1,inactive,–
CCCC/C=C/C=C\C=O,inactive,–
CCCN1C[C@H](CSC)C[C@@H]2c3cccc4[nH]cc(c34)C[C@H]21,inactive,–
c1ccc2c(c1)ccc1c3ccccc3ccc21,inactive,–
CCO[Si](CCCS)(OCC)OCC,inactive,–
COC(=O)CCCCCCCC(=O)OC,inactive,–
O=C(O)c1cc(Cl)cc([N+](=O)[O-])c1Cl,inactive,–
O=C1CCCC(=O)O1,inactive,–
CC1=C(C(=O)O)N2C(=O)[C@@H](NC(=O)[C@H](N)c3ccc(O)cc3)[C@H]2SC1,inactive,–
CC(CC=O)CCCC(C)(C)O (centres undefined),inactive,–
O=C1O[C@@H]2[C@@H](O)[C@H](O)O[C@@H]2[C@H]1O,inactive,–
COCCc1ccc(OCC2CO2)cc1 (centres undefined),inactive,–
Cc1ccc2ccc(Cl)cc2n1,inactive,–
c1ccc2nccnc2c1,inactive,–
COc1cc(C(=S)N2CCOCC2)cc(OC)c1OC,inactive,–
COCCOCCOCCOCCO,inactive,–

# Target: Nuclear receptor subfamily 1 group I member 2 (Homo sapiens) (UniProt O75469)
# Sequence (O75469 whole entry, looked up): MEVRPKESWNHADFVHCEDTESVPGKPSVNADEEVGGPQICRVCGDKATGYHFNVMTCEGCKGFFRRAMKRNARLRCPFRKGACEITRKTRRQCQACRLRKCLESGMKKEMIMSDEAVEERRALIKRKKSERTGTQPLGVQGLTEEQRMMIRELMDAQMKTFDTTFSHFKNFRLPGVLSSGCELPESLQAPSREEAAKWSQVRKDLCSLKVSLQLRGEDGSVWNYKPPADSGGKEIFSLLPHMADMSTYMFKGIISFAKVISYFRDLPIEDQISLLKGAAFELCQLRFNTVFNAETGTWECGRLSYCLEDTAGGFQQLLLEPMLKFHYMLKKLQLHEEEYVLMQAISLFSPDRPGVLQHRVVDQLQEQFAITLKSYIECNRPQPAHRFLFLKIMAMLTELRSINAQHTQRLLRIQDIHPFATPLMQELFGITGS
# Assay: Human pregnane X receptor (PXR) small molecule agonists, qHTS assay (AID 1346982); further: nearly all actives have a fitted effect of over 35% in size; further: potency means the concentration at half of the fitted maximal effect
# Settings: PXR-Luc HepG2, CYP3A4 luciferase reporter, 24 h; series mostly up to 92.4 µM
# Outline: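 We seeded PXR-Luc HepG2 cells in assay medium containing 5% charcoal-stripped FBS, added compounds 5 hr later, incubated 24 hr, and read luminescence with ONE-Glo reagent.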
SMILES,activation,Potency
CCCCCCCC/C=C\CCCCCCCC(=O)OCCCC,3.05% [at 19 µM] (inactive),–
COc1ccc(OC)c(Cl)c1,–,inactive
CC(C)CC(C)CC(C)CC(C)COC(=O)c1ccccc1C(=O)OCC(C)CC(C)CC(C)CC(C)C (centres undefined),–,inactive
COC(=O)C1CC(=O)C(C(=O)OC)CC1=O (centres undefined),2.25% [at 8.39 µM] (inactive),–
Nc1cccc(O)c1,–,inactive
CC(C)CCCC(C)(C)O,–,inactive
CCC(C)NC(N)=O (centres undefined),–,inactive
CC(C)OC(=O)CCCCC(=O)OC(C)C,–,inactive
CCCOC(=O)C(C)O (centres undefined),–,inactive
O=S(=O)(O)CCN1CCN(CCO)CC1,–,inactive
CCCCOC(=O)c1ccccc1,–,inactive
O=C(OCc1ccccc1)C(=O)OCc1ccccc1,–,inactive
COC(=O)CCc1ccc(OCC(O)CNC(C)C)cc1 (centres undefined),–,inactive
CCOCCOCCOCC,–,inactive
C=Cc1ccccn1,–,inactive
CCCC/C=C/C=C\C=O,–,24.3 µM (active)
CCCN1C[C@H](CSC)C[C@@H]2c3cccc4[nH]cc(c34)C[C@H]21,–,inactive
c1ccc2c(c1)ccc1c3ccccc3ccc21,–,inactive
CCO[Si](CCCS)(OCC)OCC,–,inactive
COC(=O)CCCCCCCC(=O)OC,–,inactive
O=C(O)c1cc(Cl)cc([N+](=O)[O-])c1Cl,–,inactive
O=C1CCCC(=O)O1,–,inactive
O=C1O[C@@H]2[C@@H](O)[C@H](O)O[C@@H]2[C@H]1O,–,inactive
COCCc1ccc(OCC2CO2)cc1 (centres undefined),–,inactive
Cc1ccc2ccc(Cl)cc2n1,–,inactive
c1ccc2nccnc2c1,–,inactive
COCCOCCOCCOCCO,–,inactive

# Target: Nuclear receptor subfamily 1 group I member 2 (Rattus norvegicus) (UniProt Q9R1A7)
# Sequence (Q9R1A7 whole entry, looked up): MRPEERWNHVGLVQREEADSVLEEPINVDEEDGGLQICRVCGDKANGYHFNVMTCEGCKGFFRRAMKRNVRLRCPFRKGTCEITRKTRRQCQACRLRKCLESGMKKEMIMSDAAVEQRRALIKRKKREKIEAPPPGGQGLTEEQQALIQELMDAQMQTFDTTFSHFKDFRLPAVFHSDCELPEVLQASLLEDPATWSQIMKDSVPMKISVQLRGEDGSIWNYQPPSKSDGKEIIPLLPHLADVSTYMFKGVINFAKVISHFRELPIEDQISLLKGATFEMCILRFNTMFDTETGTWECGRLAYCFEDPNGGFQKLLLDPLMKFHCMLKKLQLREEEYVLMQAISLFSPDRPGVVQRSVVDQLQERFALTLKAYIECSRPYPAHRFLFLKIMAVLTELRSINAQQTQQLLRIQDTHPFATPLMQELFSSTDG
# Assay: Rat pregnane X receptor (rPXR) activation by small molecules, qHTS assay (AID 1346983); further: nearly all actives have a fitted effect of over 20% in size
# Settings: rPXR luciferase reporter cells, One-Glo luminescence, 24 h; active compounds read high
# Outline: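 Cell-based rPXR luciferase reporter assay, 2,000 cells per well, rested 5hr at 37 C before compound addition in DMSO, then 24 hr at 37 C. One-Glo reagent was added and luminescence read after 30 min at room temperature.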
row,SMILES,max activation
1,COc1ccc(S(=O)(=O)N2c3ccc(Cl)cc3[C@@](O)(c3ccccc3Cl)[C@H]2C(=O)N2CCC[C@@H]2C(N)=O)cc1OC,11.3% (inactive)
2,N[C@@H](CCC(=O)N[C@@H](CS)C(=O)NCC(=O)O)C(=O)O,3.38% (inactive)
3,CCOC(=O)c1ccc(OC(=O)CCCCCN=C(N)N)cc1,0.318% (inactive)
4,CC(=C(CCOC(=O)C(C)C)SSC(CCOC(=O)C(C)C)=C(C)N(C=O)Cc1cnc(C)nc1N)N(C=O)Cc1cnc(C)nc1N,-2.83% (inactive)
5,O=C(NCC(O)CO)c1c(I)c(C(=O)NCC(O)CO)c(I)c(N(CCO)C(=O)CO)c1I (centres undefined),-4.62% (inactive)
6,C[C@H](CCC(=O)O)[C@H]1CC[C@H]2[C@@H]3C(=O)C[C@@H]4CC(=O)CC[C@]4(C)[C@H]3CC(=O)[C@]12C,-0.558% (inactive)
7,CO[C@@H]1[C@@H](OC(N)=O)[C@@H](O)[C@H](Oc2ccc3c(O)c(NC(=O)c4ccc(O)c(CC=C(C)C)c4)c(=O)oc3c2C)OC1(C)C,-3.79% (inactive)
8,CC1=C(C(=O)O)N2C(=O)[C@@H](NC(=O)[C@H](N)c3ccc(O)cc3)[C@H]2SC1,-3.3% (inactive)
9,CC(CC=O)CCCC(C)(C)O (centres undefined),-1.75% (inactive)
10,COc1cc(C(=S)N2CCOCC2)cc(OC)c1OC,-2.22% (inactive)
